Records with an inconclusive call do not appear. Active and inactive are the calls of the source. Unless noted, calls follow the shape of the full dose curve.
Key:
[1] = Nuclear factor erythroid 2-related factor 2/antioxidant responsive element (Nrf2/ARE) small molecule agonists: qHTS cell viability counter screen in human keratinocytes (AID 1919968; active = well fitted curve in the direction sought with a large enough effect in the repeat runs; an effect the other way counts as inactive or inconclusive; also: nearly all actives have a fitted effect of over 55% in size)
Method in brief: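 In human HaCaT keratinocytes stably expressing an ARE-driven luciferase, compound exposure lasted 23 h at 37 C under 5% CO2. Viable cells are quantified with a protease-based fluorogenic reagent (CellTiter-Fluor) read 1 h after addition.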

[2] = Nuclear factor erythroid 2-related factor 2/antioxidant responsive element (Nrf2/ARE) small molecule agonists: luciferase reporter gene qHTS assay in human keratinocytes (AID 1919969); also: nearly all actives have a fitted effect of over 35% in size; also: potency is read from the fitted curve at half-maximal effect
[3] = target: Gonadotropin-releasing hormone receptor (Homo sapiens) (UniProt P30968); assay: Human gonadotropin-releasing hormone receptor (GnRHR) small molecule agonists, calcium flux assay in GnRHR-HEK293 cells (AID 1920063); also: nearly all actives have a fitted effect of over 35% in size
Chain of Gonadotropin-releasing hormone receptor (Homo sapiens) (P30968 whole entry, looked up): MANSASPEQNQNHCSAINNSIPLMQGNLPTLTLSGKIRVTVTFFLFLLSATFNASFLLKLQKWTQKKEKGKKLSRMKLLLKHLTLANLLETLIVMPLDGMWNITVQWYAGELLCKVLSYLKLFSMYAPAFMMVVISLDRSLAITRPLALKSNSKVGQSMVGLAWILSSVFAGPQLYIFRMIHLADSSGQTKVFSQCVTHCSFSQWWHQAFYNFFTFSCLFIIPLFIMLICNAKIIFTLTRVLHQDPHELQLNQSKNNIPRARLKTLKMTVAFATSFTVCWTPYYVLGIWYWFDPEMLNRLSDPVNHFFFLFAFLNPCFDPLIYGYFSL
Method in brief: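 Intracellular calcium rise is the read-out: engineered human GnRHR HEK293 cells, dye-loaded, are exposed to DMSO-dissolved compounds and fluorescence at Ex/Em 480/540 is tracked for 3 min.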

[4] = target: KiSS-1 receptor (Homo sapiens) (UniProt Q969F8); assay: Human kisspeptin (KISS1R) small molecule agonists, calcium flux assay in KISS1R-HEK293 cells (AID 1920064; active = well fitted curve in the direction sought with a large enough effect in the repeat runs; an effect the other way counts as inactive or inconclusive)
Chain of KiSS-1 receptor (Homo sapiens) (Q969F8 whole entry, looked up): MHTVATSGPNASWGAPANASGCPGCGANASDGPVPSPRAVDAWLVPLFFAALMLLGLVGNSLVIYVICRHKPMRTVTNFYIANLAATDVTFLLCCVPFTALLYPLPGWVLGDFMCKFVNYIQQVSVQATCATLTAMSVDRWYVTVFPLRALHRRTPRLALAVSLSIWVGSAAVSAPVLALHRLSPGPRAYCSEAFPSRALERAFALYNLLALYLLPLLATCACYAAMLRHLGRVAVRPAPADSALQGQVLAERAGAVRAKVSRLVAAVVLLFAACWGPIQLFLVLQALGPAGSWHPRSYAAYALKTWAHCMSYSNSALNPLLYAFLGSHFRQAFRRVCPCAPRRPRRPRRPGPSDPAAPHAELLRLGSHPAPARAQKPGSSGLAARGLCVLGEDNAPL
Method in brief: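 Concentration-response testing used 15 concentrations in triplicate on human KISS1R-expressing HEK293 cells. Calcium-dependent fluorescence (Ex/Em 480/540) was followed kinetically for 3 min after compound transfer.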

[5] = G protein-coupled receptor (GPCR) small molecule agonists, calcium flux assay: HEK293 wild type cell line counter screen (AID 1920065)
Method in brief: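 Fluorescence intensity signals activation. After overnight (18 h) culture and a 1 h calcium dye load at 37 C, compounds are added by pin tool and the plate read at 480/540 nm for 3 min in 1 s steps.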

[6] = p53 small molecule agonists, cell-based qHTS assay with human liver microsomes: qHTS cell viability counter screen (AID 1963579); also: nearly all actives have a fitted effect of over 45% in size
Method in brief: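 Seed p53RE-bla cells at 4,000 per well; incubate 5 h at 37 C; add compound, human liver microsomes and NADPH; incubate 16 h at 37 C; add CellTiter-Glo; after 30 min at room temperature, read luminescence.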

[7] = p53 small molecule agonists, cell-based qHTS assay with rat liver microsomes: qHTS cell viability counter screen (AID 1963580); also: nearly all actives have a fitted effect of over 45% in size
Method in brief: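 Counter screen for cytotoxicity under metabolic activation: rat liver microsomes and NADPH, 0.5 mg/mL final each, added with compounds to p53RE-bla HCT-116 cells; 16 h at 37 C, then ATP luminescence read.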

[8] = p53 small molecule agonists, cell-based qHTS assay: qHTS cell viability counter screen (AID 1963581); also: nearly all actives have a fitted effect of over 45% in size
Method in brief: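 Luminescence from CellTiter-Glo, reflecting ATP content, serves as the cytotoxicity measure; it is taken after the 2 h reporter substrate step in HCT-116 p53RE-bla cells dosed for 16 h at 37 C.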

[9] = target: 5-hydroxytryptamine receptor 2A (Homo sapiens) (UniProt P28223); assay: 5-hydroxytryptamine receptor 2A (HTR2A) small molecule antagonists, cell-based qHTS assay (AID 1963586); also: nearly all actives have a fitted effect of over 45% in size; also: potency is read from the fitted curve at half-maximal effect
Chain of 5-hydroxytryptamine receptor 2A (Homo sapiens) (P28223 whole entry, looked up): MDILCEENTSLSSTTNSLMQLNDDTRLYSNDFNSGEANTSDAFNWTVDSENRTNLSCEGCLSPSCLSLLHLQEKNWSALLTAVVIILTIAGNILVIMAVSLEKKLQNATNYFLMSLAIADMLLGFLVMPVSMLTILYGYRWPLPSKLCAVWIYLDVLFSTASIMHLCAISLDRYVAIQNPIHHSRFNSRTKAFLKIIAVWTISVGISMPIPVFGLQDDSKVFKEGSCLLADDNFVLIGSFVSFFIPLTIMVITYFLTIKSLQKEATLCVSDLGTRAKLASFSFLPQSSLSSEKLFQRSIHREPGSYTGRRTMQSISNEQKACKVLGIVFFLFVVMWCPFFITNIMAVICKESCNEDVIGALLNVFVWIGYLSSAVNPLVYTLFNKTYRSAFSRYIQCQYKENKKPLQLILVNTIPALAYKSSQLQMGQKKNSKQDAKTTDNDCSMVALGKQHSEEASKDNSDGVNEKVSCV
Method in brief: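 CHO cells stably expressing human HTR2A were plated for 18 h at 37 C, then loaded with calcium dye for 1 h. Compounds were preincubated 5 min at room temperature before DOI (4 nM solution) was added. Kinetic fluorescence was read for 3 min.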

[10] = target: 5-hydroxytryptamine receptor 2A (Homo sapiens) (UniProt P28223); assay: 5-hydroxytryptamine receptor 2A (HTR2A) small molecule agonists, cell-based qHTS assay (AID 1963587); also: nearly all actives have a fitted effect of over 30% in size
Method in brief: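 HTR2A-CHO cells, plated 18 h at 37 C/5% CO2, dye-loaded 1 h at 37 C; compounds in DMSO added by pin tool (agonist mode). Intracellular calcium flux read as kinetic fluorescence on FDSS over 2 min at 1 s intervals.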

[11] = target: Muscarinic acetylcholine receptor M1 (Homo sapiens) (UniProt P11229); assay: Cholinergic receptor muscarinic 1 (CHRM1) small molecule antagonists, cell-based qHTS assay (AID 1963588); also: nearly all actives have a fitted effect of over 40% in size; also: potency is read from the fitted curve at half-maximal effect
Chain of Muscarinic acetylcholine receptor M1 (Homo sapiens) (P11229 whole entry, looked up): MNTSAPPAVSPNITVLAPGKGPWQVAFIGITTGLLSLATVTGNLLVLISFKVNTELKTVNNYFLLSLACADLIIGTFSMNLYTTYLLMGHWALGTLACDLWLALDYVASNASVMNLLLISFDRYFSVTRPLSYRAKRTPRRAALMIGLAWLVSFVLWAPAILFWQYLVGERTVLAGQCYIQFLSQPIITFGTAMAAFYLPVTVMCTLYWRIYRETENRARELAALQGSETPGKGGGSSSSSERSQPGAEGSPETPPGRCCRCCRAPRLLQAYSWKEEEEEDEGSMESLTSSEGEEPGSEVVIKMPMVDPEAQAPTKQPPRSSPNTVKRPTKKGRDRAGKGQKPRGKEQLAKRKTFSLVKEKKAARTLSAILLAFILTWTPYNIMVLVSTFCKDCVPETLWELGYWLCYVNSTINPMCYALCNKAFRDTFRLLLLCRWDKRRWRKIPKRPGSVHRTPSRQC
Method in brief: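 Compounds were tested at 15 concentrations in three independent runs. Dye-loaded CHRM1-CHO cells were exposed 5 min at room temperature before stimulation by acetylcholine added at 50nM. Intracellular calcium was read kinetically on FDSS for 3 min.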

[12] = target: Muscarinic acetylcholine receptor M1 (Homo sapiens) (UniProt P11229); assay: Cholinergic receptor muscarinic 1 (CHRM1) small molecule agonists, cell-based qHTS assay (AID 1963589); also: nearly all actives have a fitted effect of over 35% in size
Method in brief: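 Fluorescent calcium dye reports M1 activation in stably transfected CHO cells. Compounds, 15 concentrations, added after 1 h dye loading at 37 C; kinetic reading at 1 sec intervals.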

[13] = cAMP Responsive Elements (CRE) small molecule agonists, cell-based qHTS assay (AID 1963590)
Method in brief: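 Compound exposure lasted 3 h at 37 C/5% CO2 in CRE-bla HEK 293T cells grown in assay medium with 10% dialyzed FBS and 25 mM HEPES. Reporter signal came from LiveBLAzer B/G FRET substrate, 2 h, room temperature.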

[14] = cAMP Responsive Elements (CRE) small molecule antagonists, cell-based qHTS assay (AID 1963591; active = well fitted inhibition curve with a large enough effect in the signal ratio in the repeat runs, not every such curve was filed as active; the % refers to the signal ratio)
Method in brief: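 Stimulation used NKH477 at a final 0.25 uM for 3 h in compound-treated CRE-bla HEK293T cells, seeded 18 h beforehand. Reporter activity was measured with LiveBLAzer B/G FRET substrate after 2 h at room temperature.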

[15] = target: Beta-2 adrenergic receptor (Homo sapiens) (UniProt P07550); assay: Adrenergic beta2 receptor (ADRB2) small molecule antagonists, cell-based qHTS assay (AID 1963592); also: nearly all actives have a fitted effect of over 50% in size; also: potency is read from the fitted curve at half-maximal effect
Chain of Beta-2 adrenergic receptor (Homo sapiens) (P07550 whole entry, looked up): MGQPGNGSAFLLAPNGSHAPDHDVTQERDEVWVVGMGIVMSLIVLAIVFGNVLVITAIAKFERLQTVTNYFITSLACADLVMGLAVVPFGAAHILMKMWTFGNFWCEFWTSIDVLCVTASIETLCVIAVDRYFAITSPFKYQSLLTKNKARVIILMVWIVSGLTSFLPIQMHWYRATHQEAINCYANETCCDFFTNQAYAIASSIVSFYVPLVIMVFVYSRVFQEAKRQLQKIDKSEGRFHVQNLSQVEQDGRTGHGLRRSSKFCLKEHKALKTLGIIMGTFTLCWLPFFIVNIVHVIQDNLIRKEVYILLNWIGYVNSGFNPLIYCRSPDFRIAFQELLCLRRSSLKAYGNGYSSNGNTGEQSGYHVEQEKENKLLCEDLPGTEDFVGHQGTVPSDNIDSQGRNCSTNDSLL
Method in brief: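 Assay format: CHO-ADRB2 cells, 18-20hr seeding at 37C/5% CO2, then compound plus 1nM isoproterenol agonist mix for 0.5hr RT. Homogeneous time-resolved fluorescence cAMP detection after 1hr, expressed as 665/615 nm ratio.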

[16] = target: D(2) dopamine receptor (Homo sapiens) (UniProt P14416); assay: Dopamine D2 receptor (DRD2) small molecule agonists, cell-based qHTS assay (AID 1963594); also: nearly all actives have a fitted effect of over 35% in size
Chain of D(2) dopamine receptor (Homo sapiens) (P14416 whole entry, looked up): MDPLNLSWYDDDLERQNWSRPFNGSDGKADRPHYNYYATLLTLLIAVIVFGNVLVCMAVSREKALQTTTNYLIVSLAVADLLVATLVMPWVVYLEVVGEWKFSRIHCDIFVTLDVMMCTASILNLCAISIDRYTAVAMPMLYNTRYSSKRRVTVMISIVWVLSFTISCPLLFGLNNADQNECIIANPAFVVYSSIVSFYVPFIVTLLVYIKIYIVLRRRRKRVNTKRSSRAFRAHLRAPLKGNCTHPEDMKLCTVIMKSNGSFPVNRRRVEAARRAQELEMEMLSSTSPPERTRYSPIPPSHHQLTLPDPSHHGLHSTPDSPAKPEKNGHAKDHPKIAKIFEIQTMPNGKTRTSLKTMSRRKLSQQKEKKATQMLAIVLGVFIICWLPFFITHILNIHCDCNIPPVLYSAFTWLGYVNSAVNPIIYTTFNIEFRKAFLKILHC
Method in brief: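 HEK293 cells stably expressing DRD2 were cultured 24 h at 37 C, then given Ro20-1724 (0.1 mM final) and compounds for 10 min at room temperature. NKH477 (200nM) was then added for 30 min. cAMP was read by HTRF.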

[17] = target: D(2) dopamine receptor (Homo sapiens) (UniProt P14416); assay: Dopamine D2 receptor (DRD2) small molecule antagonists, cell-based qHTS assay (AID 1963595; active = well fitted inhibition curve with a large enough effect in the signal ratio in the repeat runs, with a control signal flat; the % refers to the signal ratio; also: potency is read from the fitted curve at half-maximal effect)
Method in brief: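 Antagonist mode in DRD2-HEK293 cells: after compound addition with 0.1 mM Ro20-1724, cells received quinpirole (12 nM) and NKH477 (200 nM) for 30 min at room temperature; HTRF cAMP read after 1 h detection.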

[18] = target: Beta-2 adrenergic receptor (Homo sapiens) (UniProt P07550); assay: Adrenergic beta2 receptor (ADRB2) small molecule agonists, cell-based qHTS assay (AID 1963593);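 also: CHO cells stably overexpressing human ADRB2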
Method in brief: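 CHO cells stably over-expressing ADRB2 were plated overnight at 37C, then dosed with compounds plus a stimulation mix containing 100uM IBMX and 25uM Ro-20-1724 for 0.5hr at room temperature. cAMP was measured by HTRF competition, 1hr.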

Measured: Potency

Cc1nc2ccc(CN(C)c3ccc(C(=O)N[C@@H](CCC(=O)O)C(=O)O)s3)cc2c(=O)[nH]1
not listed: [18]
inactive: all other assays above

O=[N+]([O-])c1nccn1CO[C@@H](CO)[C@H](O)CO
inactive: all assays above

O=C(O)Cc1ccc(OCCNC[C@H](O)c2ccccc2)cc1
active: [2] 33.5 µM
not listed: [18]
inactive: all other assays above

CC/C=C/CCCCCCCCCCOC(C)=O
inactive: all assays above

CCCCCCCC/C=C\CCCCCCCC(=O)OCC
not listed: [18]
inactive: all other assays above

Nc1ccc2cc(S(=O)(=O)O)cc(O)c2c1N=Nc1ccccc1C(F)(F)F
inactive: all assays above

O=Cc1ccccc1S(=O)(=O)O
inactive: all assays above

O=C(O)/C=C(\CC(=O)O)C(=O)O
not listed: [18]
inactive: all other assays above

Nc1cc(N)cc(C(=O)O)c1
not listed: [17] | [18]
inactive: all other assays above

Cc1nnc(SCC2=C(C(=O)O)N3C(=O)[C@@H](NC(=O)Cn4cnnn4)[C@H]3SC2)s1
inactive: all assays above

COc1cccc(CCc2ccccc2OCC(CN(C)C)OC(=O)CCC(=O)O)c1 (centres undefined)
active: [9] 7.29 µM | [15] 4.73 µM
not listed: [16] | [18]
inactive: all other assays above

CC(=O)N[C@@H](CCC(=O)O)C(=O)O
not listed: [16] | [18]
inactive: all other assays above

CC(C)(O)c1ccc(C(C)(C)O)cc1
not listed: [16] | [18]
inactive: all other assays above

CCOc1ccccc1OCCN[C@H](C)Cc1ccc(OC)c(S(N)(=O)=O)c1
active: [15] 8.41 µM | [17] 1.19 µM
not listed: [16] | [18]
inactive: all other assays above

Cc1ccc(C(C)OC(=O)C2(C)CCC(C(=O)O)C2(C)C)cc1 (centres undefined)
not listed: [14] | [18]
inactive: all other assays above

CCN(CC)CCNC(C(=O)OCCC(C)C)c1ccccc1 (centres undefined)
active: [11] 0.516 µM
not listed: [13] | [17] | [18]
inactive: all other assays above
